Several values for one entry are separate records, joined by “and”; a condition that tells them apart may be missing. Equal values may be shown once. Results filed as inconclusive are left out. Activity calls are given as the source filed them.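 The calls were made as follows, unless noted: active = normalized viability below 100% at a tested concentration; inactive = the rest.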
Legend:
[1] = viability loss in pontine glioma line – cell-based, SU-DIPG-IV, MIPE4.0, CellTiter-Glo, qHTS, dose response (AID 1347063; cut-off not given, nearly all actives have AC50 up to about 30 µM;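 also: compound exposure lasted 48 hours before the viability readout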); conditions: CellTiter-Glo ATP luminescence
[2] = viability loss in pontine glioma line – cell-based, SU-DIPG-XXV, MIPE5.0, CellTiter-Glo, qHTS, dose response (AID 1347065; cut-off not given, nearly all actives have AC50 up to about 26 µM;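 also: cells exposed to compound for 48 hours before ATP readout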); conditions: CellTiter-Glo ATP luminescence
[3] = growth inhibition of DIPG cells – cell-based, MIPE4.0 library, CellTiter-Glo luminescence, qHTS (AID 1347066; cut-off not given, nearly all actives have AC50 up to about 30 µM;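 also: cells exposed to compound for 48 hours before readout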); conditions: SU-DIPG-VI viability, CellTiter-Glo ATP luminescence
[4] = JHH-DIPG-1 glioma cell viability, MIPE5.0 library, CellTiter-Glo luminescence, qHTS (AID 1347067; cut-off not given, nearly all actives have AC50 up to about 26 µM;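 also: cells exposed to compound for 48 hours before readout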); conditions: JHH-DIPG-1 glioma viability, CellTiter-Glo ATP luminescence
[5] = growth inhibition of DIPG cells – cell-based, MIPE5.0 library, qHTS (AID 1347068; cut-off not given, nearly all actives have IC50 up to about 30 µM;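 as to IC50: cells exposed to compound for 48 hours before viability readout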); conditions: SU-DIPG-XXV viability
[6] = compounds altering HSF1 focus formation in cells – imaging, Selleck Cancer Library (AID 1347162; in the data active = plate-normalised HSF1 focus index below about 0.46); conditions: human cells, HSF1 nuclear foci imaging, at 10 µM; SSMD: measured here: HSF1 foci SSMD mean; cell count: measured here: cell number; plate-normalised HSF1 focus index: stronger effect = lower value
[7] = drug combination growth inhibition, ovarian cancer – cell-based, oncology-focused library, rucaparib conditional, profiling panel (AID 1508598); conditions: patient-derived ovarian cancer cells, CellTiter-Glo viability, 144 h, stronger effect = lower value
[8] = viability loss in pontine glioma line – cell-based, JHH-DIPG-1, MIPE4.0, CellTiter-Glo, qHTS, dose response (AID 1347062; cut-off not given, nearly all actives have AC50 up to about 27 µM); conditions: JHH-DIPG-1 viability, CellTiter-Glo ATP luminescence
[9] = viability loss with induced miR-34 in A549 – imaging, A549 dox-inducible miR-34, nuclei and caspase counts, primary screen (AID 1347080;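 active = compounds whose cell count with miR-34 switched on is under 0.7 times the count with it off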); conditions: A549 miR-34 inducible, Hoechst nuclei count, 48 h
[10] = MELAS cybrid and Rieske KO viability enhancers – cell-based, MELAS cybrids, Rieske KO mouse fibroblasts, CellTiter-Glo, primary screen (AID 1508586;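 active = mean z-score across replicates of 1.96 or higher in either the MELAS or the Rieske mutant cell line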;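 also: z relative to plate mean and SD of compound and empty wells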); conditions: low glucose
[11] = viability loss in pontine glioma line – cell-based, SU-DIPG-XIII, MIPE5.0, CellTiter-Glo, qHTS, dose response (AID 1347064; cut-off not given, nearly all actives have AC50 up to about 23 µM;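 as to AC50: cells exposed to compound for 48 hours before the viability read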); conditions: CellTiter-Glo ATP luminescence
[12] = compounds altering circadian rhythm period length – cell-based, LOPAC library, luminescence reporter (AID 2774; call rule not given here;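 also: values are relative to mean of DMSO wells on each plate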); conditions: circadian reporter cells, at 7 µM, actives lie on both sides
[13] = system: Hepatitis C virus NS3 helicase; assay: blockers of NS3h binding to ssDNA – biochemical, fluorescence polarization, LOPAC1280 library, primary screen (AID 687035; in the data active = inhibition above about 37%); conditions: Purified HCV NS3 helicase, Cy5-dT15 ssDNA binding fluorescence polarization; stronger effect = higher value; concentration not given here
[14] = compounds altering Cy5-DNA-NS3h complex signal – biochemical, LOPAC1280, artefact control for HCV NS3 helicase inhibitor project (AID 687037; call rule not given here); conditions: Cy5-DNA-NS3h complex fluorescence interference counterscreen
[15] = chitosan synthesis blockers in C. neoformans – flow cytometry, Cibacron Brilliant Red staining (AID 1347148; call rule not given here;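 also: compound exposure lasted three days at 37 degrees C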); conditions: Cryptococcus neoformans chitosan, stronger effect = lower value; at 10 µM unless noted
[16] = blockers of cellular phospholipid synthesis – cell-based, LOPAC library, screen 4, primary screen (AID 1347384; call rule not given here); conditions: animal cells, phospholipid biosynthesis inhibition screen; at 10 µM
[17] = galactose survival enhancers in mitochondrial complex I cybrids – cell-based, galactose medium, ATP luminescence, primary screen (AID 1645843;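 active = z-score of at least 1.8 in each of two replicates, scored against plate mean and spread of sample wells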;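 also: positive z means more ATP and so rescue of galactose-driven cybrid death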); conditions: complex I mutant cybrid cells, 72 h, stronger effect = higher value
[18] = at 0.000305 µM, OCI-C5x cells, with rucaparib 10 µM, 100% = cells with rucaparib alone
[19] = at 0.000305 µM, OCI-C5x cells, without rucaparib
[20] = at 0.000305 µM, OCI-P5x cells, with rucaparib 20 µM, 100% = cells with rucaparib alone
[21] = at 0.000305 µM, OCI-P5x cells, without rucaparib
[22] = at 0.00122 µM, OCI-C5x cells, with rucaparib 10 µM, 100% = cells with rucaparib alone
[23] = at 0.00122 µM, OCI-C5x cells, without rucaparib
[24] = at 0.00122 µM, OCI-P5x cells, with rucaparib 20 µM, 100% = cells with rucaparib alone
[25] = at 0.00122 µM, OCI-P5x cells, without rucaparib
[26] = at 0.00488 µM, OCI-C5x cells, with rucaparib 10 µM, 100% = cells with rucaparib alone
[27] = at 0.00488 µM, OCI-C5x cells, without rucaparib
[28] = at 0.00488 µM, OCI-P5x cells, with rucaparib 20 µM, 100% = cells with rucaparib alone
[29] = at 0.00488 µM, OCI-P5x cells, without rucaparib
[30] = at 0.0195 µM, OCI-C5x cells, with rucaparib 10 µM, 100% = cells with rucaparib alone
[31] = at 0.0195 µM, OCI-C5x cells, without rucaparib
[32] = at 0.0195 µM, OCI-P5x cells, with rucaparib 20 µM, 100% = cells with rucaparib alone
[33] = at 0.0195 µM, OCI-P5x cells, without rucaparib
[34] = at 0.0781 µM, OCI-C5x cells, with rucaparib 10 µM, 100% = cells with rucaparib alone
[35] = at 0.0781 µM, OCI-C5x cells, without rucaparib
[36] = at 0.0781 µM, OCI-P5x cells, with rucaparib 20 µM, 100% = cells with rucaparib alone
[37] = at 0.0781 µM, OCI-P5x cells, without rucaparib
[38] = at 0.313 µM, OCI-C5x cells, with rucaparib 10 µM, 100% = cells with rucaparib alone
[39] = at 0.313 µM, OCI-C5x cells, without rucaparib
[40] = at 0.313 µM, OCI-P5x cells, with rucaparib 20 µM, 100% = cells with rucaparib alone
[41] = at 0.313 µM, OCI-P5x cells, without rucaparib
[42] = at 1.25 µM, OCI-C5x cells, with rucaparib 10 µM, 100% = cells with rucaparib alone
[43] = at 1.25 µM, OCI-C5x cells, without rucaparib
[44] = at 1.25 µM, OCI-P5x cells, with rucaparib 20 µM, 100% = cells with rucaparib alone
[45] = at 1.25 µM, OCI-P5x cells, without rucaparib
[46] = at 5 µM, OCI-C5x cells, with rucaparib 10 µM, 100% = cells with rucaparib alone
[47] = at 5 µM, OCI-C5x cells, without rucaparib
[48] = at 5 µM, OCI-P5x cells, with rucaparib 20 µM, 100% = cells with rucaparib alone
[49] = at 5 µM, OCI-P5x cells, without rucaparib
[50] = stronger effect = lower value, cell number ratio, induced over uninduced
[51] = measured here: relative caspase fold change +Dox/-Dox
[52] = measured here: total cells with miR-34 induction, stronger effect = lower value
[53] = measured here: total cells without miR-34 induction

CN(C)CC[C@H](CSc1ccccc1)Nc1ccc(S(=O)(=O)NC(=O)c2ccc(N3CCN(Cc4ccccc4-c4ccc(Cl)cc4)CC3)cc2)cc1[N+](=O)[O-]
AC50 [1]: 7.43 µM (active)
AC50 [2]: 0.934 µM (active)
AC50 [3]: 2.35 µM (active)
AC50 [4]: 16.6 µM (active)
IC50 [5]: 13.2 µM (active)
SSMD [6]: -3.9
cell count [6]: 6950
plate-normalised HSF1 focus index [6]: 0.864 (inactive)
viability [7, 18]: 121% (inactive)
viability [7, 19]: 119% (inactive)
viability [7, 20]: 148% (inactive)
viability [7, 21]: 108% (inactive)
viability [7, 22]: 119% (inactive)
viability [7, 23]: 124% (inactive)
viability [7, 24]: 135% (inactive)
viability [7, 25]: 102% (inactive)
viability [7, 26]: 109% (inactive)
viability [7, 27]: 114% (inactive)
viability [7, 28]: 141% (inactive)
viability [7, 29]: 108% (inactive)
viability [7, 30]: 85.3% (active)
viability [7, 31]: 114% (inactive)
viability [7, 32]: 140% (inactive)
viability [7, 33]: 101% (inactive)
viability [7, 34]: 79.6% (active)
viability [7, 35]: 103% (inactive)
viability [7, 36]: 135% (inactive)
viability [7, 37]: 99.6% (active)
viability [7, 38]: 69% (active)
viability [7, 39]: 46.2% (active)
viability [7, 40]: 121% (inactive)
viability [7, 41]: 96.5% (active)
viability [7, 42]: 62.2% (active)
viability [7, 43]: 91.3% (active)
viability [7, 44]: 130% (inactive)
viability [7, 45]: 91.4% (active)
viability [7, 46]: 7.96% (active)
viability [7, 47]: 22.6% (active)
viability [7, 48]: 9.56% (active)
viability [7, 49]: 75.3% (active)

COc1cc(N2CCC(C(N)=O)CC2)ccc1Nc1nc(N)c(Cl)c(Nc2ccccc2S(=O)(=O)C(C)C)n1
AC50 [1]: 5.9 µM (active)

C[C@@H](N)c1ccc(C(=O)Nc2ccnc3[nH]ccc23)cc1
AC50 [1]: 0.418 µM (active)
outcome [3]: inactive
IC50 [5]: 18.6 µM (active)

CC(C)N(CCCNC(=O)Nc1ccc(C(C)(C)C)cc1)C[C@H]1O[C@@H](n2cc(Br)c3c(N)ncnc32)[C@H](O)[C@@H]1O
AC50 [1]: 14.8 µM (active)
IC50 [5]: 23.5 µM (active)

COc1ccc(CCC(=O)Nc2nc3ccc(Cl)cc3s2)cc1OC
outcome [8]: inactive
outcome [4]: inactive
outcome [5]: inactive
fold change [9, 50]: 0.879 (inactive)
fold change [9, 51]: 0.345
cell count [9, 52]: 7570
cell count [9, 53]: 8610
z-score ([10]; MELAS cybrid survival, CellTiter-Glo 48 h, stronger effect = higher value): 1.34 (inactive)
z-score ([10]; Rieske KO mouse fibroblast survival, CellTiter-Glo 72 h): -0.214

N#Cc1ccc(Oc2ccc3c(c2)COB3O)cc1
outcome [1]: inactive
outcome [11]: inactive
outcome [2]: inactive
outcome [3]: inactive
outcome [5]: inactive

COc1cc(OCc2cccc(-c3ccccc3)c2C)cc(OC)c1CN1CCCC[C@H]1C(=O)O
outcome [11]: inactive
AC50 [2]: 20.9 µM (active)

CC(C)NC(=O)COc1cccc(-c2nc(Nc3ccc4[nH]ncc4c3)c3ccccc3n2)c1
AC50 [11]: 5.9 µM (active)
AC50 [2]: 5.25 µM (active)

CON(C)C(=O)N1N=C(c2cc(F)ccc2F)S[C@]1(CCCN)c1ccccc1
outcome [1]: inactive
outcome [3]: inactive

NC(=O)c1cccc2[nH]c(-c3ccc([C@H]4CCCN4)cc3F)nc12
outcome [1]: inactive
outcome [3]: inactive
outcome [5]: inactive

C[C@@H]1CCNC(=O)c2cc3ccc(C(=O)Nc4nc5ccccc5n4CCCN(C)C)cc3n21
outcome [11]: inactive

Cc1ccc(S(=O)(=O)N[C@@H](Cc2ccccc2)C(=O)CCl)cc1
period change [12]: -0.14 h (inactive)
inhibition [13]: -4% (inactive)
fluorescence ratio (interference) [14]: 1 (inactive)
AC50 [1]: 18.7 µM (active)
AC50 [2]: 18.6 µM (active)
AC50 [3]: 20.9 µM (active)
AC50 [4]: 23.5 µM (active)
fold change [9, 50]: 1.17 (inactive) and 1.22 (inactive)
fold change [9, 51]: 0.738 and 0.849
cell count [9, 52]: 1870 and 962
cell count [9, 53]: 1600 and 786
fold fluorescence [15]: 6.27 [at 142.1 µM] (inactive)
outcome [16]: inactive
z-score [17]: -1.34 (inactive)

CC[C@H](Nc1ncnc2nc[nH]c12)c1nc2cccc(F)c2c(=O)n1-c1ccccc1
AC50 [1]: 16.6 µM (active)
outcome [11]: inactive
outcome [4]: inactive
outcome [5]: inactive
SSMD [6]: 2.21
cell count [6]: 7370
plate-normalised HSF1 focus index [6]: 1.08 (inactive)
viability [7, 18]: 99.3% (active)
viability [7, 19]: 121% (inactive)
viability [7, 20]: 96.5% (active)
viability [7, 21]: 104% (inactive)
viability [7, 22]: 104% (inactive)
viability [7, 23]: 124% (inactive)
viability [7, 24]: 98.6% (active)
viability [7, 25]: 105% (inactive)
viability [7, 26]: 108% (inactive)
viability [7, 27]: 116% (inactive)
viability [7, 28]: 82.2% (active)
viability [7, 29]: 96.9% (active)
viability [7, 30]: 101% (inactive)
viability [7, 31]: 138% (inactive)
viability [7, 32]: 87.8% (active)
viability [7, 33]: 105% (inactive)
viability [7, 34]: 110% (inactive)
viability [7, 35]: 129% (inactive)
viability [7, 36]: 96.3% (active)
viability [7, 37]: 104% (inactive)
viability [7, 38]: 105% (inactive)
viability [7, 39]: 119% (inactive)
viability [7, 40]: 103% (inactive)
viability [7, 41]: 115% (inactive)
viability [7, 42]: 103% (inactive)
viability [7, 43]: 139% (inactive)
viability [7, 44]: 105% (inactive)
viability [7, 45]: 109% (inactive)
viability [7, 46]: 110% (inactive)
viability [7, 47]: 133% (inactive)
viability [7, 48]: 98.1% (active)
viability [7, 49]: 102% (inactive)

Cc1c(NC(=O)c2cc(C(N)=O)nc3cc(F)ccc23)c(C(F)(F)F)nn1Cc1ccc(C(C)(C)C)cc1
AC50 [11]: 26.3 µM (active)
AC50 [2]: 20.9 µM (active)
AC50 [4]: 23.5 µM (active)

COCCCc1sc(-c2ccccc2)nc1C(=O)Nc1ccccc1-c1nc2cc(CN3CCCC3)cnc2s1
AC50 [11]: 9.1 µM (active)
AC50 [2]: 12.9 µM (active)

From PubChem BioAssay
